# Counter-ions that a name gives are not always drawn.
# How the values were obtained:
# Details in all cases: 20 µM; incubation time: 27 h, anaerobic, 37 °C;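 for the amine columns active = adjusted P below 0.05 in both replicates with a change the same way and a mean fold change under 0.8 or over 1.25; inactive = the rest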
# [1] = test system: Clostridium sporogenes DSM 1664; assay: growth (OD595) fold change vs plate DMSO controls (fold change (ratio)); higher = more growth
# Method in brief: (§1)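 To obtain OD, 595 nm absorbance readings were blank-subtracted, corrected for compound background using 20 µM compound solutions in water, and multiplied by a calibration factor of 5. They came from 96-well mGAM cultures grown anaerobically for 27 h at 37 °C and shaken before reading. Growth is the fold change relative to the median of plate DMSO controls. Two biological replicates were averaged, and fold changes above 1.5 were set to NA.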
# Escherichia coli IAI1 [2] = assay: as above
# Method in brief: as §1
# [3] = test system: Klebsiella aerogenes DSM 30053; assay: as above
# Method in brief: as §1
# [4] = test system: Ruminococcus gnavus DSM 108212; assay: as above
# Method in brief: as §1
# [5] = test system: Klebsiella aerogenes DSM 30053; assay: fold change of Histamine concentration vs plate DMSO controls (fold change (ratio)); higher = more amine produced, active = hit call of the paper (significant change in both replicates, either direction)
# Method in brief: (§2)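 Using LC–triple-quadrupole MS with dynamic MRM, amines were quantified against external calibration curves and corrected for drift within each batch. Samples were whole anaerobic mGAM cultures of four gut strains, grown 27 h at 37 °C from OD 0.1 before 1:1 dilution, extracted with cold acetonitrile/methanol containing 0.1% formic acid and centrifuged. Compounds were present at 20 µM final (sweeteners at 50 µM final). The numbers are fold changes versus plate DMSO controls, each the mean of 2 biological replicates.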
# [6] = test system: Clostridium sporogenes DSM 1664; assay: fold change of Tryptamine concentration vs plate DMSO controls (fold change (ratio)); higher = more amine produced, active = hit call of the paper (significant change in both replicates, either direction)
# Method in brief: as §2
# [7] = test system: Ruminococcus gnavus DSM 108212; assay: as above
# Method in brief: as §2
# Escherichia coli IAI1 [8] = assay: fold change of Putrescine concentration vs plate DMSO controls (fold change (ratio)); higher = more amine produced, active = hit call of the paper (significant change in both replicates, either direction)
# Method in brief: as §2
# [9] = test system: Klebsiella aerogenes DSM 30053; assay: as above
# Method in brief: as §2
# Escherichia coli IAI1 [10] = assay: fold change of Cadaverine concentration vs plate DMSO controls (fold change (ratio)); higher = more amine produced, active = hit call of the paper (significant change in both replicates, either direction)
# Method in brief: as §2
# [11] = test system: Klebsiella aerogenes DSM 30053; assay: as above
# Method in brief: as §2
# [12] = test system: Ruminococcus gnavus DSM 108212; assay: fold change of 2-Phenylethylamine concentration vs plate DMSO controls (fold change (ratio)); higher = more amine produced, active = hit call of the paper (significant change in both replicates, either direction)
# Method in brief: as §2
SMILES,growth [1],growth (Escherichia coli IAI1 [2]),growth [3],growth [4],fold change of Histamine concentration [5],fold change of Tryptamine concentration [6],fold change of Tryptamine concentration [7],fold change of Putrescine concentration (Escherichia coli IAI1 [8]),fold change of Putrescine concentration [9],fold change of Cadaverine concentration (Escherichia coli IAI1 [10]),fold change of Cadaverine concentration [11],fold change of 2-Phenylethylamine concentration [12]
O=C(NCCc1ncc(C(F)(F)F)cc1Cl)c1ccccc1C(F)(F)F,1.04,1.04,1.16,1.22,0.918 (inactive),0.969 (inactive),1.04 (inactive),0.983 (inactive),1.03 (inactive),0.972 (inactive),1.04 (inactive),1.02 (inactive)
N#Cc1c(Cl)c(Cl)c(Cl)c(C#N)c1Cl,0.937,1.02,0.925,0.962,1.03 (inactive),0.995 (inactive),0.853 (inactive),1 (inactive),0.995 (inactive),1.08 (inactive),0.991 (inactive),0.804 (inactive)
CSc1nnc(C(C)(C)C)c(=O)n1N,0.994,1.01,1,0.945,0.976 (inactive),0.982 (inactive),1.07 (inactive),0.945 (inactive),0.978 (inactive),0.959 (inactive),1.04 (inactive),1.13 (inactive)
CO[C@]12C[C@@H](COC(=O)c3cncc(Br)c3)CN(C)[C@@H]1Cc1cn(C)c3cccc2c13 [Nicergoline],0.937,1,1.03,0.96,0.955 (inactive),0.994 (inactive),0.968 (inactive),0.98 (inactive),0.99 (inactive),0.908 (inactive),1.02 (inactive),0.888 (inactive)
CC(=O)OC1CN2CCC1CC2 (centres undefined) [Aceclidine hydrochloride],1.15,1.09,1.01,1.13,0.864 (inactive),1.02 (inactive),1.03 (inactive),1.02 (inactive),0.959 (inactive),0.951 (inactive),1.02 (inactive),1.01 (inactive)
Clc1ccc(C(c2ccc(Cl)cc2)C(Cl)(Cl)Cl)cc1,0.984,0.974,0.996,1.12,1.03 (inactive),1.02 (inactive),0.962 (inactive),1.06 (inactive),1.02 (inactive),0.957 (inactive),1 (inactive),0.914 (inactive)
CN1C[C@H](C(=O)N[C@]2(C)O[C@@]3(O)[C@@H]4CCCN4C(=O)[C@H](Cc4ccccc4)N3C2=O)C[C@@H]2c3cccc4[nH]cc(c34)C[C@H]21 [Dihydroergotamine tartrate],1.2,1.13,1.1,0.827,0.89 (inactive),0.928 (inactive),0.982 (inactive),1.06 (inactive),0.984 (inactive),0.966 (inactive),1.01 (inactive),0.921 (inactive)
C[C@]12C/C(=C/O)C(=O)C[C@@H]1CC[C@@H]1[C@@H]2CC[C@@]2(C)[C@H]1CC[C@]2(C)O [Oxymetholone],1.21,1.01,1,1.16,0.984 (inactive),0.861 (inactive),0.223 (active),1.02 (inactive),1.02 (inactive),1 (inactive),1.01 (inactive),0.271 (active)
CCCN(CCOc1c(Cl)cc(Cl)cc1Cl)C(=O)n1ccnc1,1.07,0.976,1.01,0.951,1.02 (inactive),1.05 (inactive),1.02 (inactive),1 (inactive),1.01 (inactive),1.02 (inactive),0.998 (inactive),1.04 (inactive)
CC(Oc1ccc(Oc2ncc(C(F)(F)F)cc2Cl)cc1)C(=O)O (centres undefined),1.02,1.03,1.01,0.977,0.989 (inactive),0.943 (inactive),0.974 (inactive),1.05 (inactive),0.988 (inactive),1.04 (inactive),0.981 (inactive),0.982 (inactive)
CN[C@@H]1C[C@@H](c2ccc(Cl)c(Cl)c2)c2ccccc21 [Indatraline hydrochloride],1.13,1.06,0.959,0.932,0.904 (inactive),1.29 (inactive),0.8 (inactive),0.811 (inactive),0.863 (inactive),0.98 (inactive),1.1 (inactive),0.883 (inactive)
C=CC(N)=O [Acrylamide],0.971,0.969,0.977,0.973,0.995 (inactive),1.03 (inactive),0.999 (inactive),0.967 (inactive),0.987 (inactive),1.04 (inactive),0.972 (inactive),1.03 (inactive)
Oc1ccccc1-c1ccccc1,1,1.12,0.949,1.21,0.959 (inactive),0.993 (inactive),0.973 (inactive),0.955 (inactive),0.993 (inactive),1.01 (inactive),0.998 (inactive),0.965 (inactive)
CC(N)C(O)c1ccccc1 (centres undefined) [Phenylpropanolamine hydrochloride],0.914,1.04,0.98,1.21,1.1 (inactive),1.22 (inactive),1.07 (inactive),1.06 (inactive),1.03 (inactive),1.05 (inactive),0.982 (inactive),1.08 (inactive)
CCCCC(C#N)(Cn1cncn1)c1ccc(Cl)cc1 (centres undefined),1.07,1.07,1.01,1.14,0.939 (inactive),1.2 (inactive),1.07 (inactive),0.908 (inactive),0.815 (inactive),0.907 (inactive),1.16 (inactive),1.14 (inactive)
COP(=S)(OC)SCN1C(=O)c2ccccc2C1=O,1.02,1.08,1.05,0.965,0.945 (inactive),1.03 (inactive),1.01 (inactive),1.01 (inactive),1.01 (inactive),0.997 (inactive),1.01 (inactive),1 (inactive)
S=C(NC1CCCCC1)N1CCC(c2cnc[nH]2)CC1 [Thioperamide maleate],0.957,1.03,1.02,1.03,1.07 (inactive),1.05 (inactive),1.02 (inactive),0.98 (inactive),1.02 (inactive),0.951 (inactive),0.987 (inactive),1.01 (inactive)
COc1cc(C)c(C(=O)c2c(OC)ccc(Br)c2C)c(OC)c1OC,1.04,1.05,1.04,1.1,0.967 (inactive),0.978 (inactive),1.01 (inactive),1.02 (inactive),1.02 (inactive),1.07 (inactive),1.01 (inactive),1 (inactive)
CC[C@@]1([C@@H]2O[C@@H]([C@H]3O[C@@](O)(CO)[C@H](C)C[C@@H]3C)C[C@@H]2C)CC[C@H]([C@]2(C)CC[C@]3(C[C@H](O)[C@@H](C)[C@@H]([C@@H](C)[C@@H](OC)[C@H](C)C(=O)O)O3)O2)O1 [Monensin sodium salt],0.0614,1.09,1,0.204,0.975 (inactive),0.0398 (active),0.0682 (active),1.09 (inactive),1 (inactive),0.966 (inactive),0.999 (inactive),0.0948 (active)
COc1ccc(OC)c(C(O)C(C)N)c1 (centres undefined) [Methoxamine hydrochloride],0.777,0.736,0.696,0.0622,1.06 (inactive),1.07 (inactive),0.161 (active),1.05 (inactive),1 (inactive),0.968 (inactive),0.988 (inactive),0.165 (active)
CCN(CC)c1nc(C)cc(OP(=S)(OC)OC)n1,1.04,1.01,0.98,1.13,1.01 (inactive),1.06 (inactive),1.06 (inactive),1.02 (inactive),0.969 (inactive),0.901 (inactive),1 (inactive),1.05 (inactive)
CN/C(=N/CC1CCOC1)N[N+](=O)[O-] (centres undefined),1.07,1,1.01,1.03,1.03 (inactive),0.993 (inactive),1.01 (inactive),1.03 (inactive),1.02 (inactive),0.992 (inactive),0.999 (inactive),0.994 (inactive)
Cc1cccc(C)c1NC(=O)CN1CCCC1=O [Nefiracetam],1.01,0.985,1.02,1.06,0.973 (inactive),1.04 (inactive),1.01 (inactive),0.988 (inactive),1.01 (inactive),1.01 (inactive),1 (inactive),1.01 (inactive)
C[N+]1(C)CCCCC1,1,1.08,1.02,1.04,1.01 (inactive),0.957 (inactive),1.03 (inactive),1 (inactive),1.01 (inactive),0.995 (inactive),1.02 (inactive),1.05 (inactive)
NCCCNCCSP(=O)(O)O [Amifostine],0.94,1,1.12,1.38,0.978 (inactive),1.01 (inactive),1.03 (inactive),1 (inactive),0.999 (inactive),1.01 (inactive),0.999 (inactive),1.01 (inactive)
CCC(C)(C)C(=O)OC1=C(c2ccc(Cl)cc2Cl)C(=O)OC12CCCCC2,1.09,1.08,1.01,1.05,0.967 (inactive),1.05 (inactive),1.03 (inactive),1.02 (inactive),0.996 (inactive),0.997 (inactive),1.03 (inactive),1.05 (inactive)
CCCC[N+]1(C)[C@@H]2C[C@@H](OC(=O)[C@H](CO)c3ccccc3)C[C@H]1[C@@H]1O[C@@H]12 (some centres undefined) [N-Butylscopolammonium bromide],0.954,1.22,0.974,1.06,1.03 (inactive),0.921 (inactive),0.946 (inactive),1.27 (inactive),1.01 (inactive),0.975 (inactive),0.99 (inactive),0.913 (inactive)
